Assay outcomes (PubChem BioAssay)
In the library only some 3% were active in any assay of this set; here they are far more common.
SUMO Mot1 rescue: blocks SUMOylation pathway, rescuing yeast Mot1-301 growth | S. cerevisiae Mot1-301 growth rescue, ATP luminescence, 38.5C; percent above DMSO median, 100 means doubled | growth rescue, % at 18.8 µM | hit rate 1% among 320,000 | AID 2716;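 active = every valid replicate shows activation above 250% relative to neutral control wells; inactive = the rest, any valid replicate at or below 250%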;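 note: OY570 slx delta 5 strain wells were the positive control but not used for scaling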
NALP3 yeast inh: blocks the NALP3 inflammasome reconstituted in yeast; Yeast reconstituted NLRP3/ASC/caspase-1, beta-gal luminescence, 24 h; inhibition, % at 10 µM; hit rate 0.39% among 330,000;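 active = inhibition of 50% or more; inactive = inhibition below 50%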;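 note: plate controls were induced DMSO wells for no effect and uninduced yeast grown without galactose for full effect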
CHT inh: human CHT choline transport inhibition; CHT-expressing cells, membrane potential dye, choline response; hits give low values; B-score at 10 µM; hit rate 0.86% among 310,000;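 active = B-score over 3 SD under the library average, and starting fluorescence ratio not unusually high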;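 note: choline stimulus applied at its EC90 after an EC20 pre-addition; B-score computed on integrated fluorescence ratio after choline addition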
Target sequence (Q9GZV3 whole entry, looked up): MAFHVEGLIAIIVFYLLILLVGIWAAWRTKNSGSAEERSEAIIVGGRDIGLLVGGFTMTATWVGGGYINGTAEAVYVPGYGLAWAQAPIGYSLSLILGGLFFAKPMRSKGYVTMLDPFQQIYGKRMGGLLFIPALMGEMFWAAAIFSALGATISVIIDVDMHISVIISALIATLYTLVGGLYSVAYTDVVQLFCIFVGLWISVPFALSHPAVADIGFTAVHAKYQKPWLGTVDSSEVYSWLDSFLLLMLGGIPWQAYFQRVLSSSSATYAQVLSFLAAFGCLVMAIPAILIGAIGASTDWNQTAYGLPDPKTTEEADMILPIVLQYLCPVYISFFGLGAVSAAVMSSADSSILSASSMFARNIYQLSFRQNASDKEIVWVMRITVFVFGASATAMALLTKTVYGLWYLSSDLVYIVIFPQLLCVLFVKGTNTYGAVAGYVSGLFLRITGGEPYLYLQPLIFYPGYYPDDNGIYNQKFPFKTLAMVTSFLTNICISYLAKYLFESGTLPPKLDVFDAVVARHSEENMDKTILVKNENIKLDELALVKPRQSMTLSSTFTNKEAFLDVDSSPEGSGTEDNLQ
NALP1 inh: inhibitors of NALP1 inflammasome in yeast | S. cerevisiae NALP1/ASC/caspase-1 growth, X-gal OD620, 72 h | inhibition, % at 10 µM | hit rate 0.61% among 280,000 | AID 2071; in the data active = inhibition mostly above about 24%, no sharp cut-off; inactive = mostly below about 32%
CHT PAM: allosteric activators of human choline transporter CHT; Q9GZV3; B-score at 10 µM; hit rate 0.49% among 310,000; CHT-expressing cells, membrane potential dye, choline EC20; hits give high values; LV-AA mutant CHT in HEK293 cells;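 active = initial fluorescence not abnormally high and integrated response B-score, plate-corrected, over 3 SD above library mean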
A1 inh: inhibitors of the anti-apoptotic protein A1, read as caspase activation; MEF A1-2A-BIM cells, Caspase-Glo 3/7 luminescence, 3 h; percent of clofoctol response, vehicle zero; caspase activation, % (concentration not given with the values); hit rate 0.066% among 330,000;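 active = over half of replicate activation scores above 10%, or exactly half above 10 with the replicate mean above 10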
NALP3 confirm: confirmation of NALP3 inhibitors in yeast; shares compounds with NALP3 yeast inh; AID 435006; hit rate 81% among 1,300; inhibition, % at 10 µM; yeast expressing human NALP3, luminescence; in the data active = inhibition above about 48%
Casp1 ASC ctr: caspase-1-ASC yeast counter-screen hit. hit rate 66% among 1,000. shares compounds with NALP3 yeast inh. inhibition, % at 10 µM. yeast expressing Caspase-1-ASC, luminescence counter screen
NALP3 yeast rt: confirmation retest of NALP3 inhibitors in yeast; yeast expressing human NALP3, luminescence read-out; inhibition, % at 10 µM; hit rate 53% among 1,000; shares compounds with NALP3 yeast inh; AID 488794
* = called active by the depositor; i = inactive; · = no result given. Cut-off read from the data, not from the text of the source, unless noted: active = inhibition above about 50%; inactive = the rest.

SMILES	SUMO Mot1 rescue	NALP3 yeast inh	CHT inh	NALP1 inh	CHT PAM	A1 inh	NALP3 confirm	Casp1 ASC ctr	NALP3 yeast rt
C=C1/C=C(\C)[C@](C)(O)C[C@H](O)CC(=O)[C@H](O)[C@@H](O)[C@H](C)C[C@H](C)OC(=O)/C(C)=C/CC/C=C/[C@@H]2O[C@H]2C[C@H](C)C1	-42.9	83.2*	·	·	·	15.1*	88.7*	·	·
Cc1ccc(C(=O)/C=C/Nc2ccccn2)cc1	·	53.0*	i	·	i	-10.1	20.4	·	·
Nn1c(SCc2ccc(Br)cc2)nnc1-c1ccccn1	-1.9	64.6*	i	1.0	i	-1.8	67.2*	53.9*	56.1*
COc1ccc(CN2CCSc3sccc3C2=O)cc1	21.9	60.6*	i	-16.8	i	-1.0	71.3*	68.5*	65.1*
COC(=O)C1=C(C)N(Cc2ccccc2)C(=NCc2ccc(OC)cc2)N[C@H]1c1ccccc1	-21.1	15.1	·	·	·	-1.5	·	·	·
CCN(CC)c1ccc(NC(=O)COc2ccc(C)cc2)cc1	71.4	50.0	i	18.0	i	0.3	41.7	47.4	40.2
COc1ccc(NC(=O)C#Cc2ccccc2)cc1	8.9	66.9*	i	-10.4	i	0.3	76.0*	48.1	62.1*
C[n+]1ccccc1/C=C/c1c(F)cccc1F	92.5	·	i	6.6	i	1.6	·	·	·
COc1ccc2c(=O)c3ccccc3oc2c1	-6.6	57.0*	i	22.6	i	-2.6	68.5*	47.5	45.4
CN=c1oc2ccc(Cl)cc2cc1C(N)=O	-21.7	51.5*	i	9.1	i	-0.5	46.0	17.2	15.8
c1ccc(-c2n[nH]c3ccccc23)cc1	21.1	65.1*	i	22.3*	i	0.4	85.0*	70.4*	63.0*
Cc1ccc(SCCN2CCC(O)CCC2=O)cc1 (configuration not stated)	4.9	11.3	i	23.6	i	0.7	·	·	·
O=C1NCC2=C1C(c1ccc(Br)cc1)Nc1ccccc1N2 (configuration not stated)	-19.9	52.3*	i	4.8	i	-0.4	63.2*	41.1	33.1
CC(=O)/C=C\c1cn(-c2ncc(C(F)(F)F)cc2Cl)c2ccccc12	378.0	10.3	i	39.9	i	0.6	·	·	·
CCN(CC)c1ccc(N2C(=NC(=O)C3CC3)SC3CS(=O)(=O)CC32)cc1 (configuration not stated)	-8.5	1.5	i	24.7	i	-0.1	·	·	·
COc1ccc(NC(=O)C(=O)NCC(c2ccco2)N2CCc3ccccc32)cc1 (configuration not stated)	18.1	-4.6	i	·	i	1.6	·	·	·
Oc1ccc(N=Cc2ccc(OCc3ccccc3)cc2)cc1	·	50.9*	i	8.1	i	-1.4	30.7	·	·
CCOC(=O)c1cn(CC(=O)Nc2ccc3c(c2)OCCO3)nn1	4.7	-0.1	i	·	i	0.1	·	·	·
COc1ccc(CC(=O)Nc2ccc(-c3noc(-c4cc(OC)c(OC)c(OC)c4)n3)cc2)cc1	-0.9	57.9*	i	4.0	i	-0.4	23.5	·	·
Cc1ccc2sc(NC(=O)CSc3nc(C)cc(C)c3C#N)nc2c1	-17.7	51.1*	i	12.7	i	0.4	40.8	10.6	17.2
COc1ccc(Sc2cc(C(F)(F)F)nc(-c3ccccn3)n2)cc1	-9.1	51.4*	i	5.8	i	-0.5	64.4*	54.8*	45.4
CCN(CC)c1ccc2nc3ccc(N)cc3[n+](-c3ccccc3)c2c1	·	50.9*	·	·	·	·	51.0*	38.6	51.6*
CC1CCN(c2ccc(-c3cccs3)nn2)CC1	101.9	51.7*	i	8.0	i	-7.3	79.4*	·	·
CN(CC(=O)Nc1ccccc1C(=O)NC1CC1)Cc1ccco1	102.0	-0.6	·	·	·	0.7	·	·	·
COc1ccc2c(=O)c(-c3cnn(-c4ccccc4)c3)c(C)oc2c1	310.1	61.9*	i	-2.9	i	0.0	65.7*	58.5*	68.2*
SMILES	SUMO Mot1 rescue	NALP3 yeast inh	CHT inh	NALP1 inh	CHT PAM	A1 inh	NALP3 confirm	Casp1 ASC ctr	NALP3 yeast rt
O=C(Nc1scc(-c2ccc(Br)cc2)c1C(=O)O)c1ccccc1F	0.5	82.2*	i	·	i	-1.9	90.9*	·	·
O=C(c1ccccc1)c1cccc(C(=O)c2ccccc2)c1	175.2	55.7*	·	·	·	-0.7	58.3*	53.8*	50.9*
Cc1ccc(SCCN2CCN(C)CC2)cc1	-3.1	25.0	i	0.8	i	0.6	·	·	·
Cc1cccc(NC(=O)/C(=C\c2ccco2)NC(=O)c2cccs2)c1	-13.7	14.0	i	-11.0	i	0.2	·	·	·
Cn1c(-c2ccccc2)cc2c3no[n+]([O-])c3ccc21	16.4	53.1*	i	20.0	i	0.7	61.4*	63.2*	58.6*
COc1cc(OC)cc(C(=O)N2CCN(c3ccc(N4CCOCC4)nn3)CC2)c1	95.2	11.8	i	·	i	-0.1	·	·	·
COc1ccc(CCNC(=O)CSc2nc3[nH]ncc3c(=O)n2-c2ccc(C)c(Cl)c2)cc1OC	·	·	·	2.9	·	·	·	·	·
C=C(C)C1CC=C(C)/C(=N/NC(=O)CCC(=O)Nc2ccccc2Cl)C1 (configuration not stated)	5.5	10.4	i	7.8	i	0.3	·	·	·
CCOc1ccccc1C(=O)Nc1ccccc1O	-11.3	54.2*	i	10.2	i	-1.4	57.0*	55.9*	54.8*
C#CCOCCOCCOCCNc1nc(N2CCN(C(=O)[C@H](CCCCN)n3cc([C@@H](N)[C@H](C)CC)nn3)CC2)nc(N2CCN(C(=O)[C@H](CCC(=O)O)n3cc([C@@H](N)CCSC)nn3)CC2)n1	-6.5	2.9	·	·	·	-0.1	·	·	·
O=C1C2N=NN(CC(=O)N3N=C(c4ccccc4)CC3c3ccc([N+](=O)[O-])cc3)C2C(=O)N1c1ccccc1 (configuration not stated)	-3.8	54.7*	i	7.8	i	0.3	71.1*	·	·
N#Cc1nc(-c2cccs2)oc1NCCc1ccccc1	-15.1	70.6*	i	7.1	i	1.7	77.0*	70.0*	62.6*
CCCSc1nsc(NC(=O)Nc2ccc(F)cc2F)n1	-23.1	50.7*	i	18.9	i	-0.5	50.9*	23.4	35.5
Cc1nnc(NC(=O)c2ccc(S(=O)(=O)N3CCCCC3)cc2)s1	-0.7	12.4	·	·	·	-0.2	·	·	·
O=C1c2sc3nc4ccccc4n3c2C(=O)N1c1ccccc1Cl	-29.5	51.9*	i	10.5	i	2.0	52.0*	26.4	26.4
CN(CC(=O)Nc1ccc(OC(F)(F)F)cc1)C(=O)Cc1cccs1	-15.9	-4.4	·	·	·	-1.0	·	·	·
